This is a sample that favours compounds with a hit; in the whole collection about 11% have one here.
HP1b binding inh: blocks HP1-beta chromodomain binding to methylated histone tails. P83916. AlphaScreen HP1-beta / biotin-H3K9me3 peptide binding. Potency, µM (doses to about 114 µM), without a hit: at the top dose activity change, negative = inhibition, most hits filed as inhibitors. hit rate 0.56% among 390,000; also: nearly all actives have a fitted effect of over 70% in size
Target sequence (P83916 whole entry, looked up): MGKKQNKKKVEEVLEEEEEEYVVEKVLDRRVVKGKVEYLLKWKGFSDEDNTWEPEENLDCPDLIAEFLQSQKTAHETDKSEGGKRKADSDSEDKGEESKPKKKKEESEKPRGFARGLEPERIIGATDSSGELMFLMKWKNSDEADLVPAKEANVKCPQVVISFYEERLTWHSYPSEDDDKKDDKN
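AlphaScreen: HP1-beta (50 nM) preformed 30 min with biotin-H3(1-18)K9me3 peptide (50 nM) in PBS pH 7.4, 0.01% Tween-20. Compound added for 30 min at RT, then streptavidin donor/nickel chelate acceptor beads (10 ug/mL) for 30 min.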
G9a block: inhibitors of human histone lysine methyltransferase G9a; Q96KQ7; hit rate 8.8% among 350,000; G9a H3K9 monomethylation, AlphaScreen, 2 h; Potency, µM (highest dose often 102 µM), without a hit: top-dose activity, negative = inhibition, actives largely listed as inhibitors; also: % is scaled to controls: 0 for no effect and ±100 for the full control effect; nearly all actives have a fitted effect of over 75% in size
Target sequence (Q96KQ7 913-1193 limits assumed): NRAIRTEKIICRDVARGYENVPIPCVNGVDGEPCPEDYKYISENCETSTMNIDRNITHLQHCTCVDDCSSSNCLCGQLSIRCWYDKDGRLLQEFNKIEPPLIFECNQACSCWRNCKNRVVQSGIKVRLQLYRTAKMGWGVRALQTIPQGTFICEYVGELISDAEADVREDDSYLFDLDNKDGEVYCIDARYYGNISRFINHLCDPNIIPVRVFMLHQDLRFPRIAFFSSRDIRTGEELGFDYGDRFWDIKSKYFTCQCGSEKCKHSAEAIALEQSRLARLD
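Using a bead-based AlphaScreen, monomethylated H3K9 product from 2 h room-temperature reactions (G9a 20 nM, peptide 500 nM, SAM 20 uM) was detected with 0.5 ug/mL rabbit anti-H3K9me1 antibody.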
VDR inh: inhibitors of human vitamin D receptor. VDR-SRC2-3 peptide fluorescence polarization, 2 h. Potency, µM, for inactives: max response, negative = inhibition, most hits filed as inhibitors. hit rate 0.93% among 400,000. AID 504847; also: % is scaled to controls: 0 for no effect and ±100 for the full control effect
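The screen uses fluorescence polarization to detect compounds that interfere with recruitment of the SRC2-3 coactivator peptide to VDR; plates are read after 2 h at room temperature.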
PLK1 PBD block: blocks phosphopeptide binding to human PLK1 polo-box domain | P53350 | Plk1 PBD binding of FITC phosphopeptide, fluorescence polarization | Potency, µM, without a hit: max response, negative = inhibition, usual class: inhibitors | hit rate 2.8% among 360,000 | AID 720504; also: series mostly up to about 57 µM; % is scaled to controls: 0 for no effect and ±100 for the full control effect; nearly all actives have a fitted effect of over 65% in size
JMJD2A Tudor inh: blocks the human JMJD2A Tudor domain. AID 504339. Potency, µM (titrated, usually from 114 µM), for inactives: at the highest dose activity change, negative = inhibition, actives largely listed as inhibitors. AlphaScreen JMJD2A-Tudor / H3K4me3 peptide binding. hit rate 4.4% among 390,000; also: % is scaled to controls: 0 for no effect and ±100 for the full control effect; nearly all actives have a fitted effect of over 50% in size
BAZ2B block: BAZ2B (human) inhibition. hit rate 4.4% among 360,000. AID 504333. Q9UIF8. Potency, µM (series often up to 114 µM), for the others: at the highest dose activity change, negative = inhibition, hits mostly inhibitors. AlphaScreen BAZ2B-H3K14Ac peptide displacement; also: % is scaled to controls: 0 for no effect and ±100 for the full control effect; nearly all actives have a fitted effect of over 60% in size
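BAZ2B 50 nM plus b-H3(5-23)K14Ac 50 nM, PBS pH 7.4/0.01% Tween-20, 30 min RT; compound added (max 110 uM), 30 min RT; streptavidin donor/Ni-chelate acceptor beads 10 ug/mL final, 20 min dark; AlphaScreen read.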
The depositor's hits bear a star; ? = inconclusive; . = no result given; [ ] = another dose, or the depositor's remark. Calls follow the shape of the dose curve; as a rule, active = well fitted curve in the direction sought with a large enough effect; inconclusive = small, poorly fitted or top-dose-only effect, or another doubt; inactive = no such curve, though single readings can be large; an effect the other way counts as inactive or inconclusive. Potency is read from the fitted curve at half-maximal effect.

SMILES | HP1b binding inh | G9a block | VDR inh | PLK1 PBD block | JMJD2A Tudor inh | BAZ2B block
COc1cc(CNC(=O)C2CCC(=O)N(C3CCCCCC3)C2)cc(OC)c1 (stereo unspecified) | 37% | 76% | 10% | 5% | -8% | 0%
Cc1ccc(NS(=O)(=O)c2ccc3[nH]c4c(c3c2)CCCCC4)cc1 | -19% | 14µM* | 25% | . | ? | -31%[57.1 µM]
COc1ccc(CCN2C(=O)CSC2=S)cc1OC | 10% | ? | 13% | -2% | -19% | ?
CC(C)C[C@@H]1NC(=O)[C@H](C(C)C)NC(=O)c2cc([N+](=O)[O-])cc(I)c2OCC[C@@H](C(N)=O)NC1=O | 38% | 45µM* | -9% | -12% | -25% | -35%
CCOC(=O)C1=C(C)N=c2sc(=Cc3cc(Cl)c(OCC(=O)O)c(OC)c3)c(=O)n2C1c1ccccc1Cl (stereo unspecified) | . | . | . | 27µM* | . | .
CCNc1ccc(Br)cc(C(=O)/C=C/c2ccc(Cl)cc2Cl)c1=O | ? | 8.9µM* | 79µM* | ? | 45µM* | 45µM*
CC(=O)C1=C(C)N=c2s/c(=C/c3ccc4c(c3)OCO4)c(=O)n2C1c1ccc(N(C)C)cc1 (stereo unspecified) | ? | . | 32µM* | 27µM* | -26%[11.4 µM] | .
CN1CCN(C(=O)CSc2nc(-c3cccs3)ccc2C#N)CC1 | 17% | 40µM* | -13% | 0% | ? | 1%
COc1ccc(S(=O)(=O)NC(C)C(=O)NCc2ccc3c(c2)OCO3)cc1OC (stereo unspecified) | 47% | -4% | -7% | -10% | -8% | -13%
COc1ccc(/C=C/c2ccc(=O)n(Cc3ccccc3)n2)cc1 | 50% | 16% | ? | 12µM* | ? | 38%
O=c1c2cc3c(cc2[nH]c(=S)n1Cc1ccco1)OCO3 | 23% | 40µM* | 3% | -14% | -7% | -25%
O=C1CS/C(=N\C(=O)N2c3ccccc3Sc3ccccc32)N1 | -12% | 5.6µM* | 5% | -17% | ? | ?
CCOc1ccccc1-c1cc(-c2n[nH]c(=S)n2CC)c2ccccc2n1 | 17% | 10µM* | -15% | -17% | 45µM* | -37%
Cc1cc(C)c(C)c(S(=O)(=O)ON2C(=O)c3ccccc3C2=O)c1C | -32% | 7.9µM* | 22µM* | 6.7µM* | 89µM* | -39%
O=C1CC(NNc2ccccc2)C(=O)N1c1ccc(N2CCCCC2)cc1 (stereo unspecified) | -11% | -22%[12.7 µM] | ? | -28% | -22%[57.1 µM] | ?
CC(C)C[C@@H](CC(=O)N[C@@H](CCC(=O)O)CC(=O)O)NC(=O)[C@@H]1CNCC[C@H]1NC(=O)C[C@@H](NC(=O)C[C@H](Cc1c[nH]c2ccccc12)NC(=O)[C@@H]1CCCC[C@H]1N)C(C)C | . | . | 2% | . | . | .
CCOc1ccccc1N1CCN(C(=O)c2cc3cc(OC)ccc3[nH]2)CC1 | -9% | 35µM* | 18% | -7% | ? | ?
CC(=O)Nc1ccc(N=NC2C(=O)N(C(N)=S)N=C2C)cc1 (stereo unspecified) | 18% | 79µM* | -15% | ? | -22% | -17%
Cc1cccc(Cn2ncc3c4sc(C)cc4n(C)c3c2=O)c1 | . | . | . | . | 11% | .
COc1ccc([C@]23Cc4cc(OC)c(OC)cc4C(O2)c2c(cc(C)n(Cc4ccccc4)c2=O)O3)cc1 | . | -4%[2.33 µM] | . | . | . | 11µM*
CCc1ccc(C(=O)CSc2nc3cc(S(=O)(=O)N4CCOCC4)ccc3n2CC)cc1 | ? | 45µM* | -3% | -19% | -16% | -11%
CCC(C)NC(=O)c1ccc2nc(-c3cccs3)c(-c3cccs3)nc2c1 (stereo unspecified) | 1%[57 µM] | . | -25% | . | -11%[57.1 µM] | .
CCS(=O)(=O)N1CCc2cc(C(=O)NCc3ccccc3Cl)ccc21 | -2% | ? | 21% | . | ? | -33%

Screening results: PubChem, National Center for Advancing Translational Sciences (NCATS)
